Experimental data reported in PubChem BioAssay (Tox21).
The source made the active and inactive calls. Unless noted, calls follow the shape of the dose curve; as a rule, active = well fitted curve in the direction sought with a large enough effect in the repeat runs; inconclusive = weak or mixed curves; inactive = no such curve, though single readings can be large; an effect the other way counts as inactive or inconclusive.

Legend:
[1] = qHTS assay for small molecule agonists of the p53 signaling pathway (AID 651631; calls by dose curve; also: nearly all actives have a fitted effect of over 15% in size)
Method in brief: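 Testing took place in human colorectal HCT-116 cells with stable p53RE-driven beta-lactamase. After 16 h of compound exposure at 37 °C, a FRET substrate was added and fluorescence recorded 2 h later.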

[2] = qHTS assay for small molecules that induce genotoxicity in human embryonic kidney cells expressing luciferase-tagged ATAD5 (AID 651632); also: nearly all actives have a fitted effect of over 15% in size; also: potency is read from the fitted curve at half-maximal effect
Method in brief: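 Genotoxicity read-out via ATAD5-luciferase: HEK293T cells, 16 hr compound incubation at 37C, Amplite detection.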

[3] = qHTS assay for small molecule agonists of the p53 signaling pathway - cell viability (AID 651633; calls by dose curve; also: series mostly up to about 83 µM; nearly all actives have a fitted effect of over 30% in size)
Method in brief: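 p53RE-bla cells were treated with compound for 16 hours at 37 C. Cytotoxicity was then measured as CellTiter-Glo luminescence after 30 min at room temperature.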

[4] = qHTS assay for small molecules that induce genotoxicity in human embryonic kidney cells expressing luciferase-tagged ATAD5 - cell viability (AID 651634; calls by dose curve; also: nearly all actives have a fitted effect of over 25% in size)
Method in brief: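 Live-cell protease activity (CellTiter-Fluor, fluorescence) indicates viability. HEK293T cells with luciferase-tagged ATAD5; 15.5 hr compound treatment at 37C.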

[5] = qHTS assay for small molecule disruptors of the mitochondrial membrane potential - cell viability (AID 720634; calls by dose curve;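 also: human HepG2 liver cancer cells; series mostly up to about 83 µM; nearly all actives have a fitted effect of over 20% in size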)
Method in brief: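 Human hepatoma HepG2 cells were treated for 1 hr with test chemicals, then given m-MPI dye and CellTiter-Glo. Cell viability reflects luminescence proportional to cellular ATP.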

[6] = qHTS assay to test for compound auto fluorescence at 590 nm (red) in HepG2 cells (AID 720674)
Method in brief: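 Seeding: 2,000 HepG2 cells/well, MEM/10% FBS, overnight 37 C. Dosing: compound vs DMSO. Incubation: 1 hr, 37 C, 5% CO2. Read: fluorescence 540 ex/590 em, Rose Bengal sodium as red reference.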

[7] = qHTS assay to test for compound auto fluorescence at 535 nm (green) in HepG2 cells (AID 720675)
[8] = qHTS assay to test for compound auto fluorescence at 460 nm (blue) in HEK293 cells (AID 720678)
Method in brief: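 After cell attachment (4-5 hr, 37C), compounds were pinned onto HEK293 monolayers in 10% dialyzed FBS medium. The blue channel (405/460 nm) was read following overnight culture. Equivalency was calculated against triamterene.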

[9] = qHTS assay to test for compound auto fluorescence at 590 nm (red) in HEK293 cells (AID 720679)
Method in brief: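 Plates of HEK293 cells (10% dialyzed FBS) are treated with 23 nL compound or DMSO vehicle after a 4-5 hr attachment period, incubated overnight at 37C, and read for red fluorescence at 540/590nm.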

[10] = qHTS assay to test for compound auto fluorescence at 535 nm (green) in HEK293 cells (AID 720680)
[11] = qHTS assay to test for compound auto fluorescence at 460 nm (blue) in HEK293 cell free culture (AID 720681)
Method in brief: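 Compounds were added to cell-free DMEM with 10% FBS and fluorescence read directly. The blue channel used 405 nm excitation and 460 nm emission, with triamterene as the reference fluorophore.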

[12] = qHTS assay to test for compound auto fluorescence at 535 nm (green) in HEK293 cell free culture (AID 720682)
Method in brief: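 DMEM + 10% FBS, cell-free; cpd or DMSO pinned in; Ex485/Em535 read; output as fluorescein-equivalent signal.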

[13] = qHTS assay to test for compound auto fluorescence at 590 nm (red) in HEK293 cell free culture (AID 720683)
Method in brief: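 Cell-free wells of DMEM with 10% FBS received compound, and intrinsic fluorescence was read at excitation/emission 540/590 nm. Values expressed as equivalence to Rose Bengal sodium.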

[14] = qHTS assay to test for compound auto fluorescence at 590 nm (red) in HepG2 cell free culture (AID 720684)
Method in brief: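 Compound was pinned into wells holding MEM with 10% FBS and no cells, and red fluorescence was read at Ex/Em 540/590 nm. Signal is expressed as auto fluorescence equivalency relative to Rose Bengal sodium.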

[15] = qHTS assay to test for compound auto fluorescence at 460 nm (blue) in HepG2 cell free culture (AID 720685)
Method in brief: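 Compound (23 nL) or DMSO pinned into cell-free MEM with 10% FBS; blue fluorescence read at 405/460 nm excitation/emission, expressed as auto-fluorescence equivalency to triamterene.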

[16] = qHTS assay to test for compound auto fluorescence at 535 nm (green) in HepG2 cell free culture (AID 720686)
[17] = qHTS assay to test for compound auto fluorescence at 460 nm (blue) in HepG2 cells (AID 720687)
Method in brief: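 HepG2 cells in MEM with 10% FBS, attached overnight at 37 C, were exposed to compound or DMSO for 1 hr at 37 C, 5% CO2. Blue fluorescence was read at 405/460 nm, with triamterene as reference fluorophore.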

[18] = biological target: Glucocorticoid receptor (Homo sapiens) (UniProt P04150); assay: qHTS assay to identify small molecule agonists of the glucocorticoid receptor (GR) signaling pathway (AID 720691; active = well fitted activation curve with a large enough effect in the signal ratio in the repeat runs, not every such curve was filed as active; inconclusive = weak or mixed curves, or effect the other way; inactive = no such curve, though single readings can be large or run the other way; the % refers to the signal ratio; also: potency is read from the fitted curve at half-maximal effect)
Method in brief: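 Beta-lactamase reporter activity, read as fluorescence intensity, was measured in GR-bla HeLa cells exposed to compounds for 18 h at 37 C and then loaded with LiveBLAzer B/G FRET substrate for 2 h at room temperature.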

[19] = biological target: Glucocorticoid receptor (Homo sapiens) (UniProt P04150); assay: qHTS assay to identify small molecule antagonists of the glucocorticoid receptor (GR) signaling pathway (AID 720692; active = well fitted inhibition curve with a large enough effect in the signal ratio in the repeat runs, not every such curve was filed as active; inconclusive = weak or mixed curves, or effect the other way; inactive = no such curve, though single readings can be large or run the other way; the % refers to the signal ratio)
Method in brief: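 Fluorescence from cleaved LiveBLAzer B/G FRET substrate reports GRE-driven beta-lactamase in HeLa cells; compounds are tested against 5 nM dexamethasone (final) over 18 h at 37 C, substrate incubation 2 h at room temperature.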
% is scaled to controls: 0 for no effect and ±100 for the full control effect.

Chain of Glucocorticoid receptor (Homo sapiens) (P04150 whole entry, looked up): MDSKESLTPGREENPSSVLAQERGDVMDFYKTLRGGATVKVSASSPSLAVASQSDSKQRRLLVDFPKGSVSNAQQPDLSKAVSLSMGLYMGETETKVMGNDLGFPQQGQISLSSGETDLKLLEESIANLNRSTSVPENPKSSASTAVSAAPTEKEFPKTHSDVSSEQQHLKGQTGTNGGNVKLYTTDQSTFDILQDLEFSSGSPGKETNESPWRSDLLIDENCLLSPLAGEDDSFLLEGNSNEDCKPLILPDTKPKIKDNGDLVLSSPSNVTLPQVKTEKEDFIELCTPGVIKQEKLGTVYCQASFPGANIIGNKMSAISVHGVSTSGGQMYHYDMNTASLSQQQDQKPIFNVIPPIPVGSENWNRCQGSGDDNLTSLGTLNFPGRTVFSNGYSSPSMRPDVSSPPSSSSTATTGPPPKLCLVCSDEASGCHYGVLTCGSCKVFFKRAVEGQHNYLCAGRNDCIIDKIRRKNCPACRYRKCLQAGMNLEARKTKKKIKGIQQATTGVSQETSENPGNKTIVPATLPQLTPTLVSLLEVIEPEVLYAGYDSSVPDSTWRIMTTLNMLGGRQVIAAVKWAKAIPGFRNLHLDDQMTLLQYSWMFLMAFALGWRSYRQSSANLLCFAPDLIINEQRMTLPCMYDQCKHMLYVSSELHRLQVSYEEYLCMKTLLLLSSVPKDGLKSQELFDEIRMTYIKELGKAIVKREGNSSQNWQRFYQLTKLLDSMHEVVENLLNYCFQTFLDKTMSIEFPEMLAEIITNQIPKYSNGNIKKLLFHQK

O=C1OCCN1/N=C/c1ccc([N+](=O)[O-])o1
inactive: Potency [1] | Potency [2] | Potency [3] | Potency [4] | Potency [5] | outcome [6] | outcome [7] | Potency [8] | outcome [9] | outcome [10] | Potency [11] | outcome [12] | outcome [13] | outcome [14] | Potency [15] | outcome [16] | Potency [17] | Potency [18] | Potency [19]

CC(=O)[C@H]1CC[C@H]2[C@@H]3C[C@H](C)C4=CC(=O)CC[C@]4(C)[C@H]3[C@@H](O)C[C@]12C
active: Potency [18] 32.3 nM
inactive: Potency [1] | Potency [2] | Potency [3] | Potency [4] | Potency [5] | fluorescence, relative to Rose Bengal [6] 0.133% [at 18.6 µM] | fluorescence, % of fluorescein control [7] -0.105% [at 18.6 µM] | fluorescence, % of triamterene [8] -0.0231% [at 18.6 µM] | fluorescence, % of fluorescent control [9] -0.987% [at 18.6 µM] | fluorescence, % of fluorescein [10] 0.123% [at 18.6 µM] | fluorescence, % of fluorescent control [11] -0.0076% [at 18.6 µM] | activity change [12] -0.0137% [at 18.6 µM] | fluorescence, % of fluorescent control [15] 0.0471% [at 18.6 µM] | fluorescence, % of fluorescein control [16] 0.189% [at 18.6 µM] | fluorescence, % of fluorescent control [17] 0.0065% [at 18.6 µM]

CN1CCCN=C1/C=C/c1cccs1
inactive: Potency [1] | Potency [2] | Potency [3] | Potency [4] | Potency [5] | outcome [6] | outcome [7] | Potency [8] | outcome [10] | Potency [11] | outcome [12] | outcome [13] | outcome [14] | Potency [15] | outcome [16] | Potency [17] | Potency [18] | Potency [19]

CCn1nc(C)c2c1C(=O)NCC(c1ccc(O)cc1)=N2
inactive: Potency [1] | Potency [2] | Potency [3] | Potency [4] | Potency [5] | outcome [6] | outcome [7] | Potency [8] | outcome [9] | Potency [11] | outcome [12] | outcome [13] | outcome [14] | Potency [15] | outcome [16] | Potency [17] | Potency [18]

CC1(C)O[C@@H]2C[C@H]3[C@@H]4CCC5=CC(=O)C=C[C@]5(C)[C@H]4[C@@H](O)C[C@]3(C)[C@]2(C(=O)CO)O1
active: Potency [2] 11.9 nM | Potency [18] 30.1 nM [inconclusive]
inactive: Potency [1] | Potency [3] | Potency [4] | Potency [5] | outcome [6] | outcome [7] | Potency [8] | outcome [9] | outcome [10] | Potency [11] | outcome [12] | outcome [13] | outcome [14] | Potency [15] | outcome [16] | Potency [17]

c1ccc(COCc2ccccc2)cc1
inactive: Potency [1] | Potency [2] | Potency [3] | Potency [4] | Potency [5] | outcome [6] | outcome [7] | Potency [8] | outcome [9] | outcome [10] | outcome [12] | outcome [13] | outcome [14] | Potency [15] | outcome [16] | Potency [18] | Potency [19]

O=C(CCCCCCCCC#CI)Oc1ccccc1
inactive: Potency [1] | Potency [2] | Potency [3] | Potency [4] | Potency [5] | outcome [6] | outcome [7] | Potency [8] | outcome [9] | outcome [10] | Potency [11] | outcome [12] | outcome [13] | outcome [14] | Potency [15] | outcome [16] | Potency [17] | Potency [18] | Potency [19]

CCCCOC(=O)CCS
inactive: Potency [1] | Potency [2] | Potency [3] | Potency [4] | Potency [5] | outcome [6] | outcome [7] | Potency [8] | outcome [9] | outcome [10] | Potency [11] | outcome [12] | outcome [13] | outcome [14] | Potency [15] | Potency [17] | Potency [18]

N#C[C@@H]1C[C@@H]2C[C@@H]2N1C(=O)[C@@H](N)C12CC3CC(CC(O)(C3)C1)C2
inactive: Potency [1] | Potency [2] | Potency [3] | Potency [4] | Potency [5] | outcome [6] | outcome [7] | Potency [8] | outcome [9] | outcome [10] | Potency [11] | outcome [12] | outcome [13] | outcome [14] | Potency [15] | outcome [16] | Potency [17] | Potency [18]

C[Si]1(C)O[Si](C)(C)O[Si](C)(C)O1
inactive: Potency [1] | Potency [2] | Potency [3] | Potency [4] | Potency [5] | outcome [6] | outcome [7] | Potency [8] | outcome [9] | outcome [10] | Potency [11] | outcome [12] | outcome [13] | Potency [15] | outcome [16] | Potency [17]

O=C(O)Cc1ccc(-c2ccccc2)cc1
inactive: Potency [1] | Potency [2] | Potency [3] | Potency [4] | Potency [5] | fluorescence, relative to Rose Bengal [6] 0.37% [at 18.6 µM] | fluorescence, % of fluorescein control [7] -0.0175% [at 18.6 µM] | fluorescence, % of triamterene [8] -0.322% [at 18.6 µM] | fluorescence, % of fluorescein [10] -0.0578% [at 18.6 µM] | fluorescence, % of fluorescent control [11] 0% [at 18.6 µM] | activity change [12] -0.0541% [at 18.6 µM] | fluorescence, % of fluorescent control [13] 0.0962% [at 18.6 µM] | fluorescence, % of Rose Bengal [14] -0.0701% [at 18.6 µM] | fluorescence, % of fluorescent control [15] -0.109% [at 18.6 µM] | fluorescence, % of fluorescent control [17] -0.1% [at 18.6 µM] | Potency [18] | Potency [19]

CNC(=S)NC
inactive: Potency [1] | Potency [2] | Potency [3] | Potency [4] | Potency [5] | outcome [6] | outcome [7] | Potency [8] | outcome [9] | outcome [10] | Potency [11] | outcome [12] | outcome [14] | Potency [15] | outcome [16] | Potency [17] | Potency [18]

CNC(=O)N(c1ccccc1)c1ccccc1
inactive: Potency [1] | Potency [2] | Potency [3] | Potency [4] | Potency [5] | outcome [6] | outcome [7] | Potency [8] | outcome [9] | outcome [10] | outcome [12] | outcome [13] | outcome [14] | Potency [15] | outcome [16] | Potency [17]

O=C(O)c1snc(Cl)c1Cl
inactive: Potency [1] | Potency [2] | Potency [3] | Potency [4] | Potency [5] | outcome [6] | outcome [7] | Potency [8] | outcome [9] | outcome [10] | outcome [12] | outcome [13] | outcome [14] | Potency [15] | outcome [16] | Potency [17] | Potency [18]
